# Laboratory results published in ChEMBL document CHEMBL3433997, “St. Jude Leishmania screening dataset” (2016).
# Legend:
# Assay type in all cases: functional
# [1] = biological target: Solute carrier family 2, facilitated glucose transporter member 1 (Homo sapiens) (UniProt P11166); assay: ST_JUDE_LEISH: Cytotoxicity at 2uM final concentration against transgenic Leishmania Mexicana promastigotes LmGLUT1 that are glucose transport deficient and complemented with the human glucose transporter GLUT1. Activity is measured by DNA content using SYBR green in vitro
# [2] = biological target: Hexose transporter 1 (Plasmodium falciparum) (UniProt O97467); assay: ST_JUDE_LEISH: Cytotoxicity at 2uM final concentration against transgenic Leishmania Mexicana promastigotes LmPfHT that are glucose transport deficient and complemented with the Plasmodium falciparum hexose transporter. Activity is measured by DNA content using SYBR green in vitro
# [3] = biological target: Glucose transporter (Leishmania mexicana) (UniProt O61059); assay: ST_JUDE_LEISH: Cytotoxicity at 2uM final concentration against transgenic Leishmania Mexicana promastigotes LmGT2 that are glucose transport deficient and complemented with the L. Mexicana glucose transporter 2. Activity is measured by DNA content using SYBR green in vitro
# Solute carrier family 2, facilitated glucose transporter member 1 (Homo sapiens), sequence (P11166 whole entry): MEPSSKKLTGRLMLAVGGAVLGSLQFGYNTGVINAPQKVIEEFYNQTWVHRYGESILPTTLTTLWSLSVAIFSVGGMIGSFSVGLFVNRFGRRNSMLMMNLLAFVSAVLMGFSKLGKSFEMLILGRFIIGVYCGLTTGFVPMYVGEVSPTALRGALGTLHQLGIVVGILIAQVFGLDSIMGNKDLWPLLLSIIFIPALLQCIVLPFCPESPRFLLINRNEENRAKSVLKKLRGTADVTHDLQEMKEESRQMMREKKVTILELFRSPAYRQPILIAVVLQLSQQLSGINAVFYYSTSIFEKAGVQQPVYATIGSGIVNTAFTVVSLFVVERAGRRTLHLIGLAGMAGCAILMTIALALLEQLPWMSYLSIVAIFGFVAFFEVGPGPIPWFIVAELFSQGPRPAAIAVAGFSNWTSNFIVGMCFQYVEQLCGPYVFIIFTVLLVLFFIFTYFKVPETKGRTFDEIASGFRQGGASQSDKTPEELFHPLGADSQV
structure (smiles),measurement,setting,value
CCCCCCNC[C@@H](O)[C@H](Cc1ccccc1)NC(=O)c1cc(NCC)cc(N2CCCCS2(=O)=O)c1,inhibition,[1],1.43%
same,inhibition,[2],1.73%
same,inhibition,[3],5.06%
Oc1ccc(CCNc2nc(NCCOc3cccc4ccccc34)nc(N3CCNCC3)n2)cc1,inhibition,[1],3.36%
same,inhibition,[2],0.4%
same,inhibition,[3],2.56%
COc1ccc(-c2cncc3ccc(C(=O)NCCCn4ccnc4)nc23)cc1,inhibition,[1],7.45%
same,inhibition,[2],8.66%
same,inhibition,[3],7.3%
CN(C)CCCOc1cccc(NC(=O)Nc2ccc(Cl)c(Cl)c2)c1,inhibition,[1],-1.47%
same,inhibition,[2],-0.6%
same,inhibition,[3],-1.24%
CC(C)CCn1c(Sc2ccc(C#N)c([N+](=O)[O-])c2)nnc1-c1ccccc1Cl,inhibition,[1],4.86%
same,inhibition,[2],3.76%
same,inhibition,[3],1.46%
N#Cc1ccc(CNCCCCCCNCc2ccc(C#N)c3ccccc23)c2ccccc12,inhibition,[1],2.15%
same,inhibition,[2],1.12%
same,inhibition,[3],2.53%
CCOC(=O)CCCCOc1c(OC)cc(Cc2cnc(N)nc2N)cc1OC,inhibition,[1],6.18%
same,inhibition,[2],6.88%
same,inhibition,[3],6.09%
CNC(=O)Cc1ccc(C(=O)Nc2cccc(-c3cccc(-c4nc5cccc(C)c5[nH]4)c3)c2)cc1,inhibition,[1],-2.05%
same,inhibition,[2],-0.87%
same,inhibition,[3],-1.69%
CN1CCN(Cc2ccc(-c3ccc4c(Nc5ccc(Oc6ccccc6)cc5)ccnc4c3)o2)CC1,inhibition,[1],-0.9%
same,inhibition,[2],-0.3%
same,inhibition,[3],0.49%
Cc1cc(C)c(NC(=O)NC2CCN(CCCCCNC(=O)/C=C/c3ccc(Cl)c(Cl)c3)CC2)c(C)c1,inhibition,[1],4.35%
same,inhibition,[2],2.53%
same,inhibition,[3],3.81%
Cc1ccc(NC(=O)c2ccnc(N3CCN(c4ccncc4)CC3)c2)cc1F,inhibition,[1],3.18%
same,inhibition,[2],4.4%
same,inhibition,[3],4.05%
Cc1csc(-c2nc(NCCc3c(C)noc3C)ncc2-c2ccsc2)n1,inhibition,[1],8.17%
same,inhibition,[2],11.5%
same,inhibition,[3],10.2%
O=C(NC1CC1)c1cnc(N2CCC(OCc3ccccc3)CC2)c(Cl)c1,inhibition,[1],1.59%
same,inhibition,[2],3.18%
same,inhibition,[3],-1.03%
COc1cc(-n2cnc3cc(-c4ccc([N+](=O)[O-])cc4)sc3c2=O)ccc1OCCN1CCCC1,inhibition,[1],19.5%
same,inhibition,[2],20%
same,inhibition,[3],16%
Cn1c(/C=C/C(=O)NC2CCC(CCN3CCc4ccc(C#N)cc4CC3)CC2)cc2ccccc21 (stereo not given),inhibition,[1],2.51%
same,inhibition,[2],4.9%
same,inhibition,[3],3.48%
CCCNCc1ccc(-c2ccc(CN(CCOC)C(=O)CC3CCCC3=O)cc2)nc1 (stereo not given),inhibition,[1],0.55%
same,inhibition,[2],0.07%
same,inhibition,[3],-9.43%
COc1ccc2nccc([C@@H](O)CN3CCC(NCc4[nH]c5ccccc5c4F)CC3)c2c1,inhibition,[1],9.88%
same,inhibition,[2],9.58%
same,inhibition,[3],1.18%
O=C(c1ccc(OCCn2ccnc2)cc1)N1CCC(c2ccc(Br)cc2)C1 (stereo not given),inhibition,[1],0.09%
same,inhibition,[2],3.01%
same,inhibition,[3],0.49%
Cc1csc(NC(=O)c2cn(-c3ccccc3)nc2-c2cccs2)n1,inhibition,[1],6.04%
same,inhibition,[2],4.44%
same,inhibition,[3],0.74%
COc1cc(Cc2cnc(N)nc2N)ccc1OCc1ccc(F)c(F)c1,inhibition,[1],3.03%
same,inhibition,[2],5.38%
same,inhibition,[3],4.59%
O=C(Nc1ccccc1)Nc1ccc(-c2cccc(-c3nc4cc(C(F)(F)F)ccc4[nH]3)c2)cc1,inhibition,[1],4.44%
same,inhibition,[2],0.5%
same,inhibition,[3],2.05%
Cc1ccccc1Nc1nc(NCc2ccccc2)nc2ccccc12,inhibition,[1],14.9%
same,inhibition,[2],10.9%
same,inhibition,[3],5.77%
c1ccc2c(NCCCCCCCNc3ccnc4ccccc34)ccnc2c1,inhibition,[1],13.5%
same,inhibition,[2],13.3%
same,inhibition,[3],12.9%
CCCCCCNCCOc1ccc(-c2nc(-c3ccccc3)c(-c3ccccc3)[nH]2)cc1,inhibition,[1],4.61%
same,inhibition,[2],1.32%
same,inhibition,[3],1.62%
CCCCCn1c(Sc2ccc(C#N)c([N+](=O)[O-])c2)nnc1-c1cc(OC)cc(OC)c1,inhibition,[1],13%
same,inhibition,[2],10.4%
same,inhibition,[3],9.25%
CN1CCCCC1CCc1cc(C(=O)Nc2ccc(-c3ccc(O)cc3)cc2)ccc1O (stereo not given),inhibition,[1],1.7%
same,inhibition,[2],1.76%
same,inhibition,[3],-0.5%
FC(F)c1nc2ccccc2n1-c1nc(N2CCOCC2)nc(N2CCOCC2)n1,inhibition,[1],2.11%
same,inhibition,[2],2.9%
same,inhibition,[3],3.12%
CC(C)(C)c1ccc(CN2CCC(NC(=O)c3ccc(-c4cccc(Cl)c4)s3)CC2)cc1,inhibition,[1],11.2%
same,inhibition,[2],8.67%
same,inhibition,[3],7.09%
CCCNC(=O)C1CCN(C(c2ccc(Cl)cc2)c2ccc(Cl)cc2)CC1,inhibition,[1],-0.62%
same,inhibition,[2],2.95%
same,inhibition,[3],0.49%
O=C(Nc1ccccc1)c1ccc(N2CCC(COc3cccc(C(F)(F)F)c3)CC2)nc1,inhibition,[1],1.05%
same,inhibition,[2],1.65%
same,inhibition,[3],1.07%
